# Where “and” joins values, the source holds several entries; their conditions need not be identical. Equal values may be shown once. Records with an inconclusive call do not appear. Values without a mark were called inactive. Calls of active or inactive are those of the source. The call rests on the fitted dose curve; in most records, active means well fitted cell-killing curve with a large enough effect; inconclusive means small, poorly fitted or top-dose-only effect; inactive means flat fitted curve, though single readings scatter.
# Test: Cell Viability - LYMP2-006 (AID 978); further: nearly all actives have a fitted effect of over 60% in size
# Details: LYMP2-006 lymphoblastoid cell viability, qHTS; series mostly up to 92.2 µM; activity change, negative = cytotoxicity: at the top concentration
# From the text: NIH Chemical Genomics Center [NCGC]
# NIH Molecular Libraries Screening Centers Network [MLSCN]
# National Institutes of Environmental Health Sciences [NIEHS]
# National Toxicology Program [NTP]
# We have developed a 1536-well cell-based assay for quantitative high throughput screening (qHTS) against a number of cell lines to determine in vitro cytotoxicity of small molecules. This particular assay uses a human lymphoblastoid cell line (LYMP2-006) purchased from Coriell Institute for Medical Research.
# NCGC Assay Protocol Summary:
# The CellTiter-Glo luminescent cell viability assay (Promega) is a homogeneous method to measure the number of viable cells in culture. The end point readout of this assay is based on quantitation of intracellular ATP, an indicator of metabolic activity, using the luciferase reaction. Luciferase catalyzes the oxidation of beetle Luciferin to oxyluciferin and light in the presence of ATP. The luminescent signal is proportional to amount of ATP present.
# Using the CellTiter-Glo luminescent cell viability assay, the amount of cellular ATP was measured in the lymphoblastoid cell line with complete culture medium following compound treatment for 24 hours. The assay was performed in opaque white Kalypsys 1536-well plates. In the screen, tetraoctylammonium bromide was used as positive control. Library compounds were measured for their ability to cause acute toxicity in the cell line, as reflected by a decrease in intracellular ATP levels, in a concentration-dependent manner. […] AC50 values were determined from concentration-response data modeled with the standard Hill equation.
# qHTS protocol for CellTiter Glo lymphoblastoid cellular assay
# [Step] [Parameter] [Value] [Description]
# 1. Reagent; 5 uL; 2500 lymphoblastoid cells/well
# 2. Time; 5 hr; 37 C incubation
# 4. Controls; 23 nL; Tetraoctylammonium bromide 6.4pM to 92 uM
# 5. Time; 24 hr; 37 C incubation
# 6. Reagent; 5 uL; CellTiter Glo reagent
# 7. Time; 30 min; Room Temperature
# 8. Detection; Luminescence; Viewlux plate reader
# Keywords: cell viability, cytotoxicity, lymphoblastoid cell line, luminescence, NTPHTS, NTPHTS_NCGC, NIEHS, DSSTox, MLSMR, MLSCN, NIH Roadmap, qHTS, NCGC
# On the % scale 0 is the no-effect control and ±100 the full control effect; potency means the concentration at half of the fitted maximal effect.
Structure (SMILES),Potency,"activity change, negative = cytotoxicity"
Oc1cccc2cccnc12,25.1 µM (active) and 15.8 µM (active),–
c1ccc2c(c1)Nc1ccccc1S2,–,-2.46%
NCC(O)c1ccc(O)cc1 (stereo unspecified),–,-1.18%
N[C@@H](Cc1ccc(N(CCCl)CCCl)cc1)C(=O)O,39.8 µM (active),–
CCCC(C)(COC(N)=O)COC(=O)NC(C)C (stereo unspecified),–,1.23%
Oc1ccc(Cl)cc1Cc1ccccc1,–,0.192%
Oc1ccccc1-c1ccccc1,–,6.13%
CNCC(O)c1ccc(O)cc1 (stereo unspecified),–,3.65%
CC(COc1ccccc1)N(CCCl)Cc1ccccc1 (stereo unspecified),50.1 µM (active),–
OCCOc1ccccc1,–,-4.59%
CCOP(=S)(OCC)Oc1cc(C)nc(C(C)C)n1,–,-18.5%
